Experimental data as given in article PMC4336329 (PLoS ONE, 2015).
Hit rate of the full screen: of about 310,000 compounds, about 14,000 (4.5%) showed an effect of 50% or more. The effect is printed as a negative number. The list comes from a sample in which strong results are over-represented; it also holds similar structures and randomly drawn compounds.

target: human ether-à-go-go-related gene (hERG) potassium channel (human, UniProt Q12809); assay: primary screen, population patch clamp on CHO cells stably expressing hERG; higher = less effect of the substance
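Note: peak tail current of the secondary pulse compared with the same well before compound.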

Chain of human ether-à-go-go-related gene (hERG) potassium channel (Q12809 whole entry, looked up): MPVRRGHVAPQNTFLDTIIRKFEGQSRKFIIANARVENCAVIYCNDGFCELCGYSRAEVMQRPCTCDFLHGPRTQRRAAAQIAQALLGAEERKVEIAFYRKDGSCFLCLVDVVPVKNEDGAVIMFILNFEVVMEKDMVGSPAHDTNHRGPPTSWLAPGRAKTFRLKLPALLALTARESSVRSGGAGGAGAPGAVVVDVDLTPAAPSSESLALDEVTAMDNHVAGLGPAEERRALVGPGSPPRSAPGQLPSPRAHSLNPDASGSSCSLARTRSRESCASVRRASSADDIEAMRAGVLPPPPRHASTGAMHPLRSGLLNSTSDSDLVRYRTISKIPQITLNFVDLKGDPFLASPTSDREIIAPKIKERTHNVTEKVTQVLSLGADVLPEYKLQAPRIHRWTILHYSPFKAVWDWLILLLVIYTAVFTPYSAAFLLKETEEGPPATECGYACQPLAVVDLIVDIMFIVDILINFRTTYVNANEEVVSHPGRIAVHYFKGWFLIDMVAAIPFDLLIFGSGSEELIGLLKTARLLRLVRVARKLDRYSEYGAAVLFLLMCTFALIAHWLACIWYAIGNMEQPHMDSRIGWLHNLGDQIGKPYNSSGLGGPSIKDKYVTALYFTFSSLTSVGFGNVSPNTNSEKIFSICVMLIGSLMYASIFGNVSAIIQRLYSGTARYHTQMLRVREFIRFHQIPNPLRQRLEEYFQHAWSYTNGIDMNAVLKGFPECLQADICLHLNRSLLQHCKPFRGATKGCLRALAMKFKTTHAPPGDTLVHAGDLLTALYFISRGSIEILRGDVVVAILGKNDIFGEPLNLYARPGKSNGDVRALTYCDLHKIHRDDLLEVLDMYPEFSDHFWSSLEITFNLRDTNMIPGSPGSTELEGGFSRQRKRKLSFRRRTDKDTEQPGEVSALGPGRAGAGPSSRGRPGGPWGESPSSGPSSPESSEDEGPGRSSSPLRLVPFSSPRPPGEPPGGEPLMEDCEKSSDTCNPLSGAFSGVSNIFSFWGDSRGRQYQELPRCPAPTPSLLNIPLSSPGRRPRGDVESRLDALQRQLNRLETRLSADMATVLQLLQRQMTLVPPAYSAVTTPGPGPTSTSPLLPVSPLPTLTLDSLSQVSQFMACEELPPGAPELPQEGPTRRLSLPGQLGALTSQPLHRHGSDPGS

| SMILES | hERG current change (%, negative = inhibition) at 10uM [%] |
| --- | --- |
| Cc1ccc(/C=N\NC(=O)/C(=C\Nc2nccc(C)n2)NC(=O)c2ccccc2)cc1 | -9.72 |
| CCSc1nnc(-c2cccs2)o1 | 10.1 |
| COc1ccc(CC(NC(C)=O)C(=O)NC2CCN(S(=O)(=O)c3ccccc3)CC2)c(OC)c1 (centres unmarked) | 20.5 |
| COc1cc(C(=O)NC2CCN(Cc3ccccc3)CC2)cc(Cl)c1OC(C)C | -61.2 |
| CCCCn1c(O)c(C(CC)=NCc2ccco2)c(=O)[nH]c1=O | -35.4 |
| CCNC(=O)c1c(NC(=O)c2cc(-c3cc(C)ccc3O)n[nH]2)sc2c1CCCC2 | 30.5 |
| O=C(CSc1nnc(-c2cnccn2)n1Cc1ccco1)c1ccccc1 | -16.3 |
| Cl.O=C(COc1ccc(Cl)cc1)N(c1ccc(Cl)cc1)C1CN2CCC1CC2 (centres unmarked) | -65.1 |
| CCCCNC(=O)NC1CCCC1 | 4.48 |
| COc1ccc(CC(=O)Nc2c3c(nn2-c2cccc(Cl)c2)CS(=O)(=O)C3)cc1 | -51.7 |
| O=C(NCC(c1ccco1)N1CCc2ccccc2C1)c1ccc(Cl)cc1 (centres unmarked) | -47.8 |
| COc1ccc(C(CNC(=O)c2ccc(OCc3ccccc3)cc2)N2CCOCC2)cc1 (centres unmarked) | -18.1 |
| CCN(CC(=O)Nc1ccc(OC)c(OC)c1)CC(=O)Nc1ccccc1C(F)(F)F | -0.147 |
| Cc1ccc(S(=O)(=O)N2CCN(C(=O)c3ccc(Br)o3)CC2)c(C)c1 | -55 |
| COc1cccc(C(=O)Nc2cc(NC(=O)c3ccco3)ccc2OC)c1 | -5.19 |
| Cc1ccc(NC(=O)c2ccc(Br)o2)cc1S(=O)(=O)N(C)C | -54.7 |
| CCOC(=O)c1cnn(C)c1NC(=O)c1ccc(Cl)cc1Cl | -24.5 |
| Cc1cccc(C(=O)NN2S(=O)(=O)c3ccccc3S2(=O)=O)c1 | 18.2 |
| Cc1ccc(CNC(=O)c2cc(-c3ccccc3C)n(CC3CC(c4cccc([N+](=O)[O-])c4)=NO3)n2)cc1 (centres unmarked) | 13.6 |
| CCCOC(=O)c1ccc(NS(=O)(=O)c2cccs2)cc1 | -6.88 |
| C=CCOc1cccc(C2NC(=O)c3ccccc3O2)c1 (centres unmarked) | 21.4 |
| Cc1nc2sccn2c(=O)c1CCN1CCC(=C(c2ccc(F)cc2)c2ccc(F)cc2)CC1 | -78.6 |

| SMILES | hERG current change (%, negative = inhibition) at 10uM [%] |
| --- | --- |
| N#CCC(=O)N/N=C\c1ccc(OC/C=C/c2ccccc2)cc1 | 14.4 |
| CCCC(=O)NC(C)c1nc2ccccc2n1C(C)C (centres unmarked) | 8.05 |
| COc1cc(OC)c2c(-c3ccccc3)cc(=O)oc2c1C(CCN1CCN(c2ccccc2)CC1)c1ccc(N(C)C)cc1 (centres unmarked) | 7.89 |
| CC1CCc2nn(CC(=O)Nc3ccc(F)cc3F)cc2C1 (centres unmarked) | -2.61 |
| O=C(C1CCCO1)N1CCN(C(c2ccccc2)c2ccccc2)CC1 (centres unmarked) | 0.514 |
| CC1CN(CCOCCSc2ccc(Cl)cc2)CC(C)O1.O=C(O)C(=O)O (centres unmarked) | -23.3 |
| COc1ccc(C(=O)N(C)Cc2ccccc2)cc1Br | -8.29 |
| NS(=O)(=O)c1ccc(CCNC(=O)CNS(=O)(=O)c2cccc(Br)c2)cc1 | 13.2 |
| CN(C)CCCN(Cc1ccccc1)C(=S)Nc1ccc(F)c(Cl)c1 | -24.3 |
| COc1ccc(N/C(N)=N/c2nc(C)cc(C)n2)c(OC)c1 | -26.4 |
| Cn1c(=O)n(C)c2cc([N+](=O)[O-])c(N3CCN(C(=O)c4ccccc4Br)CC3)cc21 | -70.6 |
| Cc1ccc(C(CC(=O)N2CCCCC2)c2ccccc2)c(O)c1C (centres unmarked) | -22.1 |
| COc1cccc(N2CCN(C(=O)c3cc(-c4ccc(F)cc4)[nH]c3C)CC2)c1 | -68.4 |
| CC(C)CN1CCN(Cc2ccc(Oc3ncccn3)cc2)CC1CCO (centres unmarked) | -28.5 |
| CCOC(=O)c1cnc2c(C)cccc2c1NCc1ccco1 | -67.9 |
| Cl.O=[N+]([O-])c1cc(CN(CCO)CCO)ccc1O | -2.79 |
| O=C(CCC(=O)N1CCN(c2ccc(O)cc2)CC1)c1ccc(Br)cc1 | -44.4 |
| CCCCN1C(=O)c2ccc(C(=O)Nc3ccc(S(=O)(=O)N(C)C)cc3)cc2C1=O | -0.448 |
| N#Cc1ccccc1OCc1cccc(S(=O)(=O)N2CCOCC2)c1 | -38.9 |
| O=[N+]([O-])c1cccc(NNS(=O)(=O)c2ccccc2F)c1 | -29.4 |
| CCCCOc1ccc(C(=O)N2CCN(c3ncccn3)CC2)cc1 | -9.16 |
| COc1ccc(C(=O)N2CCCC(CCC(=O)NCc3ccc(F)c(F)c3)C2)cc1F (centres unmarked) | -22.8 |
